Records with an inconclusive call do not appear. Unmarked numbers belong to inactive results. Calls follow the shape of the dose curve; as a rule, active = well fitted cell-killing curve with a large enough effect in the repeat runs; inconclusive = weak or mixed curves, or effect the other way; inactive = flat fitted curve, though single readings scatter. Where a SMILES comes first, the peptide text is derived from it.

This is an account of results in PubChem BioAssay (Tox21).
% is scaled to controls: 0 for no effect and ±100 for the full control effect.

The test is described as follows: qHTS assay to identify small molecule antagonists of the androgen receptor (AR) signaling pathway using the MDA cell line in the presence of 0.5 nM R1881 - cell viability counter screen (AID 1259242). Also: nearly all actives have a fitted effect of over 45% in size. As to conditions: MDA-kb2 viability, CellTiter-Fluor protease fluorescence, 16 h; series mostly up to 92.4 µM; viability change, negative = cytotoxic: at the top concentration. The text has this:
U.S. Tox21 Program National Center for Advancing Translational Sciences [NCATS] NIH Chemical Genomics Center [NCGC] U.S. Environmental Protection Agency [EPA] National Institutes of Environmental Health Sciences [NIEHS] National Toxicology Program [NTP] U.S. Food and Drug Administration [FDA] Tox21 Assay Overview: Androgen receptor (AR) is an important member of the nuclear receptor family. Its signaling plays a critical role in AR-dependent prostate cancer and other androgen related diseases. Considerable attention has been given in the past decades to develop methods to study and screen for the environmental chemicals that have the potential to interfere with metabolic homeostasis, reproduction, developmental and behavioral functions. Therefore AR binding assay for screening androgen antagonists can be used to identify potential endocrine disruptors. MDA-kb2 cells (from ATCC, deposited by Wilson et al.) were used to screen for AR inhibitors against Tox21 compound libraries. These cells are human breast carcinoma cells that were stably transfected with a luciferase reporter gene under control of the MMTV promoter that contains response elements for both androgen receptor (AR) and glucocorticoid receptor (GR). The current screening for identification of AR inhibitors against Tox21 libraries used lower concentration of (0.5 nM) R1881 as a stimulator. The cytotoxicity of the Tox21 compound libraries against MDA-kb2 cell line was tested by measuring live-cell protease activity using CellTiter-Fluor assay in the same wells.
Tox21 Assay Protocol Summary: MDA-kb2 cells (cells cultured without CO2) were dispensed at 3,000 cells/well in 4 uL of culture medium into white wall/solid-bottom 1536-well plates (Corning Life Sciences, Corning, NY) using a Multidrop Combi (ThermoFisher Scientific, Waltham, MA) dispenser. After the assay plates were incubated at a 37C and 0% CO2 for 5 hr, 23 nL of compounds dissolved in DMSO, positive controls or DMSO only was transferred to the assay plate by a Pintool station (Kalypsys, San Diego, CA). The transfer of compounds was followed by the addition of 1 uL of 0.5 nM (final concentration) agonist (R1881)/culture medium using a Flying Reagent Dispenser (FRD, Aurora Discovery, San Diego, CA). The plates were incubated at 37C and 0% CO2 for 16 hr. For cytotoxicity assay, 1 uL of CellTiter-Fluor reagent (Promega Corporation, Madison, WI) was added to each well using the FRD and after 30 min incubation at 37C and 0% CO2, The fluorescence intensity was measured using ViewLux plate reader (PerkinElmer, Shelton, CT).
A general note: qHTS replaces the single test concentration by a dilution series.
With `CC(=O)N[C@@H](CO)C(=O)N[C@@H](CC(=O)O)C(=O)N[C@@H](CCCCN)C(=O)N1CCC[C@H]1C(=O)O` (Ac-SDKP-OH), the “viability change, negative = cytotoxic” value is 5.81% [at 42.5 µM].
In the case of `C=CCCCCCCCCC(=O)OCCCC`, the “viability change, negative = cytotoxic” value is 1.56%.
The result for `COS(=O)(=O)O` reads -2.3%; that for `CC(=O)CC(=O)Nc1ccc(C)cc1C`, 6.93%; that for `CCOC(=O)CC1(C)OCC(C)O1` (stereo not given), 6.26%.
On to `COCCc1ccccn1`, for which the “viability change, negative = cytotoxic” value is 0.868% [at 42.5 µM].
The result for `O=C1c2ccccc2C(=O)c2cc(Cl)ccc21` reads 2.58% [at 8.39 µM].
`CCCCCCCCCCCCCCCCCC#N`: the “viability change, negative = cytotoxic” value is 8%.
On to `O=C(Cn1ccnc1[N+](=O)[O-])NCc1ccccc1`, for which the “viability change, negative = cytotoxic” value was 2.94% [at 42.5 µM].
For `CCN(CC)CCN`, the “viability change, negative = cytotoxic” value is 5.05% [at 42.5 µM].
As to `C=CCSSCCC`, the “viability change, negative = cytotoxic” value was 8.15%.
With `Cc1c(Cl)cccc1Cl`, the “viability change, negative = cytotoxic” value is 0.04%.
The result for `CCCSSCCC` reads 2.7%; that for `O=Cc1ccccc1Cl`, 0.35%.
The result for `C=CCN1C[C@H](C(=O)N(CCCN(C)C)C(=O)NCC)C[C@@H]2c3cccc4[nH]cc(c34)C[C@H]21` reads -14.9% [at 42.5 µM]; that for `CC1(C)Cc2cccc(N)c2O1`, 2%; that for `CO/N=C(/C(=O)N[C@@H]1C(=O)N2C(C(=O)[O-])=C(C[n+]3ccn4ncccc43)CS[C@H]12)c1nsc(N)n1`, -4.69% [at 42.5 µM].
The value for `C=CCCCC` was 1.57%.
Consider `Cc1c(N)cccc1Cl`, for which the “viability change, negative = cytotoxic” value was -1.41%.
For `C=CC(=O)OCC1CCCO1` (stereo not given), the “viability change, negative = cytotoxic” value was -1.28%.
Regarding `CC(=O)C(C)O` (stereo not given), the “viability change, negative = cytotoxic” value was 0.0675%.
Take `N#CCC(=O)NN`: the “viability change, negative = cytotoxic” value was -3.72% [at 42.5 µM].
Regarding `CCC(=O)CC`, the “viability change, negative = cytotoxic” value was 0.229%.
The value for `O/N=C/C=N/O` was 5.15%.
The result for `CC(C)COC(=O)c1ccccc1` reads -3.1%; that for `N[C@@H](CSCCCO)C(=O)O`, 2.53% [at 19 µM].
The result for `CC(C)=CCC/C(C)=C/COC=O` reads 2.37%; that for `CCCC(=O)OCCC(C)CCC=C(C)C` (stereo not given), -0.38%; that for `CCCCCCCCCOC(=O)CCCCC(=O)OCCCCCCC`, 3%.
In the case of `O=C(O)CSCC(=O)NC1CCSC1=O` (stereo not given), the “viability change, negative = cytotoxic” value is -2.44% [at 42.5 µM].
The value for `C=Cc1ccc(C(C)(C)C)cc1` was 2.18%; that for `CO[Si](CCCn1c(=O)n(CCC[Si](OC)(OC)OC)c(=O)n(CCC[Si](OC)(OC)OC)c1=O)(OC)OC` was 2.56% [at 42.5 µM]; that for `CC(Oc1cc(Cl)ccc1Cl)C(=O)O` (stereo not given) was -0.924%.
The value for `CC(S)C(C)S` (stereo not given) was -2.35%.
On to `CCCCCC/C=C/C(=O)OC`, for which the “viability change, negative = cytotoxic” value is 1.54%.
The value for `NCc1ccc(S(N)(=O)=O)cc1` was 0.568% [at 42.5 µM]; that for `O=C(Cl)c1ccccc1[N+](=O)[O-]` was 3.31%; that for `Nc1nnnn1-c1ccccc1` was -4.43% [at 42.5 µM].
The value for `Cn1c(=O)c2c(ncn2CCO)n(C)c1=O` was 2.39% [at 42.5 µM]; that for `CC/C(C)=N\O[Si](C)(O/N=C(\C)CC)O/N=C(\C)CC` was 6.77%.
